“And” between values parts separate entries of the source, which are not always exact repeats. Identical values can stand only once. In all, about 410,000 compounds went through this assay and about 7,200 (1.8%) were called active. Inconclusive results (about 7%) are left out. Calls follow the shape of the dose curve; as a rule, active = well fitted activation curve with a large enough effect; inconclusive = small, poorly fitted or top-dose-only effect, or another doubt; inactive = no such curve, though single readings can be large or run the other way. Shown is part of a subset that was picked to be rich in actives.
assay: qHTS of TDP-43 Inhibitors; settings: TDP-43 expressing yeast growth rescue, BacTiter-Glo, 24 h; series mostly up to 46.1 µM; growth rescue (activation): at the top concentration; also: nearly all actives have a fitted effect of over 50% in size; as to growth rescue (activation): % of control where 0% means no effect
Outline: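 Yeast expressing TDP-43 (pregrown in raffinose, seeded at OD600=0.02 in galactose medium) exposed to compounds 24 hr at 30 deg C. Growth read by BacTiter-Glo luminescence; rescue of toxicity appears as increased signal.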
Potency is read from the fitted curve at half-maximal effect.

SMILES | growth rescue (activation) | Potency
Cc1ccc(Cc2c(-c3ccco3)nc3ccc(Cl)cn23)cc1 | – | 6.31 µM (active)
CCC(=O)N1c2ccccc2CC1C(=O)N1CCN(c2cccc(OC)c2)CC1 (configuration not stated) | 0% (inactive) | –
COc1ccc(-c2cc(C(F)(F)F)n3nc(-c4ccccc4)cc3n2)cc1OC | 0% (inactive) | –
COc1ccc(NC(=O)N2CCCn3nc(C)cc32)cc1OC | 16% (inactive) | –
O=C(CSc1n[nH]c(-c2ccccc2)n1)N1CCCCC1 | 18.7% (inactive) | –
O=C(NNC1CC(=O)N(c2cccc(Cl)c2)C1=O)c1cccnc1 (configuration not stated) | -2.69% (inactive) | –
O=C(Cn1cc(SCc2ccccc2)c2ccccc21)N1CCCCC1 | 0% (inactive) | –
C=C(Br)Cn1c(CCCC)nc2ccccc21 | 7.28% (inactive) | –
Cc1nc2nc3c(cn2n1)C(=O)CC(c1ccccc1)C3 (configuration not stated) | 13.9% (inactive) | –
Cc1ccc(NC(=O)c2cc(S(=O)(=O)NCCC3=CCCCC3)ccc2F)cc1C | 2.32% (inactive) | –
Cc1ccc(Cl)cc1N(C)C(=O)C1CCCN(c2ncnc3onc(-c4ccc(F)cc4)c23)C1 (configuration not stated) | – | 35.5 µM (active)
Cc1ccc(C)c(NC(=O)C2CCCN(S(=O)(=O)c3cn(C)cn3)C2)c1 (configuration not stated) | 16.4% (inactive) | –
C=CCN1C(=O)C(O)(CC(=O)c2ccc(Cl)cc2)c2ccccc21 (configuration not stated) | 1.69% (inactive) | –
Cc1cccc(-n2c(SCC(N)=O)nc3c(oc4ccccc43)c2=O)c1 | 26.1% (inactive) | –
CCN(CCCNC(=O)c1c(C)oc2ncn(CC(C)C)c(=O)c12)Cc1ccccc1 | 13.1% (inactive) | –
O=C(NNc1nc(N2CCCC2)nc(N2CCCC2)n1)c1ccccc1 | 5.54% (inactive) | –
CCc1ccc(C2C(C(=O)Nc3ccccc3)=C(C)Nc3c(C(=O)Nc4ccc(C)cc4)cnn32)cc1 (configuration not stated) | 8.86% (inactive) | –
CCC(=O)N1CCc2cc(S(=O)(=O)NC(CC(C)C)C(=O)NCCc3cccc(C)c3)ccc21 (configuration not stated) | 12.7% (inactive) | –
Cc1cccc(Cn2c(SCc3ccc(C(=O)N4CCC(C)CC4)cc3)nc3ccncc32)c1 | -2.39% (inactive) | –
CCOC(=O)/C(=C\c1ccc([N+](=O)[O-])cc1)C(=O)c1cc(C(C)=O)c(Nc2ccccc2)s1 | 3.18% (inactive) | –
CC1CN(C(=O)N2CCC(C(=O)NCc3cccs3)CC2)c2ccccc2O1 (configuration not stated) | 26.7% (inactive) | –
CCN(C(=O)C1CCCN(c2nc(-c3ccc(OC)cc3)no2)C1)c1ccc(OC)cc1 (configuration not stated) | – | 22.4 µM (active)
CCOC(=O)CN1C(=O)C(O)(CC(=O)c2ccccn2)c2ccccc21 (configuration not stated) | 9.65% (inactive) | –
COc1ccc(-n2cnc3cc(C(=O)NC4CCCC4)ccc32)cc1 | – | 28.2 µM (active) and 17.8 µM (active)
COc1cccc(N2CCN(S(=O)(=O)c3cc(Br)cc4c3N(C(=O)C3CC3)CC4)CC2)c1 | 21.5% (inactive) | –

SMILES | growth rescue (activation) | Potency
COc1cccc(CC(=O)N2CCCC(CCC(=O)N3CCN(c4ccccn4)CC3)C2)c1 (configuration not stated) | 10.6% [at 9.22 µM] (inactive) | –
COc1ccc(CN2CCc3nc(Nc4ccccc4)ncc3C2)c(OC)c1OC | 9.73% (inactive) | –
CCN(CCn1cccn1)Cc1cn[nH]c1-c1ccc(OC)cc1F | 3.87% (inactive) | –
O=c1cc(-c2ccccc2)n2c(SCc3ccccc3)nnc2[nH]1 | 19% (inactive) | –
N/C(=N\OC(=O)N1c2ccccc2Sc2ccccc21)c1ccc(Br)cc1 | 8.92% (inactive) | –
OC(c1ccccc1)c1nc(-c2cnc3ccccc3c2)cs1 (configuration not stated) | 0% (inactive) | –
Cc1onc(-c2ccccc2)c1C(=O)N1CCN(S(=O)(=O)c2ccccc2C(F)(F)F)CC1 | – | 15.8 µM (active)
CC(=O)Nc1cc(-c2ccccc2F)cn2c(-c3cccc(C(F)(F)F)c3)cnc12 | – | 31.6 µM (active)
COc1ccc(Nc2cc(Sc3ccc(OC)cc3)ncn2)cc1 | – | 22.4 µM (active)
COc1cc(C(F)(F)F)c(C(=O)N(C)c2ccc(Cl)cc2)cn1 | -13.9% [at 1.82 µM] (inactive) | –
Cc1ccc(C(=O)Nc2c(C(=O)NC(C)(C)C)oc3ccccc23)cc1 | 14.8% (inactive) | –
O=C(CCc1nc(CN2CCN(S(=O)(=O)c3ccc(Br)cc3)CC2)no1)N1CCCCC1 | -11% (inactive) | –
S=c1[nH]nc(NCCc2ccccc2)s1 | -8.25% [at 0.397 µM] (inactive) | –
COC(=O)c1sc2ncccc2c1-n1c(C)ccc1C | 22.8% (inactive) | –
COc1ccccc1CNC(=O)c1cc(-c2cc(F)ccc2OC)n[nH]1 | – | 22.4 µM (active)
O=C(CSc1ccc(-c2ccc(-n3cccn3)cc2)nn1)Nc1ccc([N+](=O)[O-])cc1 | 12.4% (inactive) | –
CCOc1ccc(CCNC(=O)c2ccc3c(c2)sc2nc(-c4ccc(F)cc4)cn23)cc1OCC | 19.4% (inactive) | –
O=c1[nH]c2cc(Br)ccc2n2cccc12 | – | 10 µM (active)
Cc1nnc(-c2ccc(Oc3ccc(C)c(C)c3)c([N+](=O)[O-])c2)o1 | – | 20 µM (active)
Cc1c(Br)ccc(NC(=O)COc2ccccc2C(N)=O)c1C | 10.9% [at 9.22 µM] (inactive) | –
Cc1ccc(Sc2ccc(NC(=O)c3ccc(F)cc3)cc2C#N)cc1 | -20.1% (inactive) | –
CC1CCN(C(=O)c2ccc(S(=O)(=O)Cc3cc(F)ccc3F)c([N+](=O)[O-])c2)CC1 | – | 11.2 µM (active)
COc1cccc(CNC(=O)c2ccc3c(Cl)c4c(nc3c2)CCCC4)c1 | – | 15.8 µM (active)
CCc1nn(CC(=O)Nc2cc(C)cc(C)c2)c(=O)c2cc3sccc3n12 | 4.62% (inactive) | –
COc1ccc(CNC(=O)c2ccc3oc(C(C)C)nc3c2)cc1 | 0% (inactive) | –

SMILES | growth rescue (activation) | Potency
N#Cc1ccc(C(C(=O)NCc2ccccc2)n2c(=O)c(-c3ccco3)nc3ccccc32)cc1 (configuration not stated) | 16.3% (inactive) | –
COc1ccc(NC(=O)C(=O)NCc2ccco2)cc1 | 19% (inactive) | –
COC(=O)c1cc(NC(=O)c2sc3ccccc3c2Cl)cc(C(=O)OC)c1 | 11.6% (inactive) | –
COc1ccccc1N1CCN(C(CNC(=O)C(=O)NCc2ccc(C)cc2)c2cccnc2)CC1 (configuration not stated) | 7.84% (inactive) | –
CCc1ccc(NC(=O)CCS(=O)(=O)c2cc3c(cc2Cl)NC(=O)CO3)cc1 | 5.16% (inactive) | –
CCCCN(C)CCCNC(=O)CN1N=C(c2ccc(OC)cc2)CCC1=O | -1.21% (inactive) | –
Cc1ccc(N2CC(c3nnc(Cc4ccccc4Cl)o3)CC2=O)cc1 (configuration not stated) | 22.1% (inactive) | –
O=C(COC(=O)Cc1ccc([N+](=O)[O-])cc1)NC1CCCCCC1 | 6.3% (inactive) | –
CC(C)OP(=O)(OC(C)C)C(Nc1ccccc1)c1cccc([N+](=O)[O-])c1 (configuration not stated) | -9.78% (inactive) | –
CCC(C)[C@H]1COCCS(=O)(=O)N1Cc1ccc(C)cc1 (some centres not stated) | 24.2% (inactive) | –
Cc1nc2ccc(S(=O)(=O)NC(C(=O)NCc3ccccc3Cl)C(C)C)cc2s1 (configuration not stated) | 23.9% (inactive) | –
CC(Nc1ccc(-c2nc(-c3ccco3)no2)cc1[N+](=O)[O-])c1ccccc1 (configuration not stated) | -6.77% (inactive) | –
COc1ccccc1C1=CC(=O)C[C@H](c2ccc(F)cc2)C1 | – | 15.8 µM (active)
CCNC(=O)Cn1nc(C)n2c(cc3c(OC)cccc32)c1=O | 18.2% (inactive) | –
CC(C)Sc1oc(-c2cccs2)nc1S(=O)(=O)c1ccc(Cl)cc1 | 3.2% (inactive) | –
Cc1ccc(-c2nc(Cn3c(=O)cc(-c4ccccc4)c4c(C)nn(C)c43)c(C)o2)cc1 | 11.8% (inactive) | –
CC1CCCN(Cc2c(O)ccc3c(=O)c(Oc4ccc(C(C)(C)C)cc4)c(C(F)(F)F)oc23)C1 (configuration not stated) | 12.6% (inactive) | –
CCn1cc2nc(SCc3ccccc3Cl)n(CCc3ccccc3)c(=O)c2n1 | -12% (inactive) | –
COc1ccc(-c2cc(-c3ccc(F)cc3)nc3c2COc2ccccc2-3)cc1 | 11.8% (inactive) | –
COc1ccc(-c2nn(CC(=O)NC3CCCC3)c3c2cnc2ccc(F)cc23)cc1 | 22.7% (inactive) | –
COc1ccccc1NC(=O)c1oc2ccccc2c1NC(=O)C(C)C | 15.9% (inactive) | –
COc1ccc(CNC(=O)CCc2c(C)nn(-c3ccc(N4CCCC4)nn3)c2C)cc1 | 3.38% (inactive) | –
COc1ccc(OC)c(NC(=O)CSC2=Nc3ccccc3C3=NC(CC(=O)NCCc4ccccc4)C(=O)N23)c1 (configuration not stated) | 0% (inactive) | –
COc1cc(C(=O)N2CCN(C(=O)COc3cccc(C)c3)CC2)cc(OC)c1OC | 9.38% (inactive) | –
Cc1cccc(C(=O)N2c3nc(-c4ccco4)nn3C3(CCCCC3)[C@@H]3CCCC[C@@H]32)c1 | 14.2% (inactive) | –

SMILES | growth rescue (activation) | Potency
COc1cc(NS(=O)(=O)c2ccc3ccccc3c2)c2ncccc2c1 | – | 12.6 µM (active)
COc1ccc(NC(=O)CSc2ncnc3[nH]ncc23)cc1 | -35.9% (inactive) | –
COC(=O)c1ccc2nc(C3CCCCC3)c(Cc3cccc(F)c3)n2c1 | 12.6% (inactive) | –
CN(C)c1ccnc2sc(C(=O)c3ccccc3)c(N)c12 | – | 6.31 µM (active)
Cc1cc(-c2cccs2)nc(-n2cccc2)n1 | – | 12.6 µM (active)
Cc1cccc2c(=O)cc(CSc3ccccc3NC(=O)C(C)C)[nH]c12 | -0.795% (inactive) | –
CC(C)CC(=O)NC(=S)NNC(=O)c1cccc([N+](=O)[O-])c1 | -4.92% [at 9.22 µM] (inactive) | –
Cc1ccc(C(=O)OCc2nc(N)nc(Nc3ccccc3C)n2)cc1 | – | 12.6 µM (active)
Cc1ccccc1CNC(=O)CSc1nnc(C)c2c(C)n(-c3ccccc3)nc12 | -0.0928% (inactive) | –
COc1ccc(OCC(=O)Nc2cc(C)c(Cl)cc2OC)c([N+](=O)[O-])c1 | -6.38% (inactive) | –
Cc1ccc(Cl)cc1NC(=O)/C(C#N)=C\c1cn(Cc2ccc(F)cc2)c2ccccc12 | 21.4% (inactive) | –
O=C(c1cc(COc2cccc(C(F)(F)F)c2)on1)N1CCSCC1 | – | 22.4 µM (active)
Cc1ccc(CCNC(=O)c2ccc3c(c2)nc2n3CCC(C)C2)cc1 (configuration not stated) | 13.3% (inactive) | –
CC(C)Sc1ncnc2c1cnn2-c1ccccc1 | – | 12.6 µM (active)
COc1ccc(-c2cc(C(=O)N(C)Cc3ccccc3)c3ccccc3n2)cc1 | – | 14.1 µM (active)
COc1ccc2c(c1)c(N1CCCC1=O)c(C(=O)Nc1ccccc1C(F)(F)F)n2C | -6.33% (inactive) | –
COc1ccc(NC(=O)CCCN2C(=O)CCn3nc(-c4cn(C)c5ccccc45)cc32)cc1OC | 14.9% (inactive) | –
O=C(NCc1nnnn1-c1ccc(Cl)cc1)c1ccc2c(c1)OCO2 | 20.1% (inactive) | –
O=C(Oc1cccc(C(=S)N2CCOCC2)c1)c1cccc(Cl)c1 | – | 12.6 µM (active)
COc1cc(CNC(=O)c2cc3n(n2)CCCN(Cc2cccc(F)c2)C3=O)cc(OC)c1OC | 11.2% (inactive) | –
Cc1ccc2cccc(NC(=O)c3cccc4ccccc34)c2n1 | 27.2% (inactive) | –
O=C(Nc1ccccc1C(=O)O)c1ccc(N2C(=O)C3CC=CCC3C2=O)cc1 (configuration not stated) | 4.44% (inactive) | –

Source: PubChem BioAssay AID652104 (National Center for Advancing Translational Sciences (NCATS), 2013)
